From PubChem BioAssay AID624330 (Southern Research Specialized Biocontainment Screening …, 2012)
Among all 340,000 compounds or so, about 2,100 (0.62%) were called active.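 Rule for the calls: active = first-screen hits whose inhibition reached a set limit at any dose in the follow-up dose series; inconclusive = inhibition above the set first-screen limit but never retested; inactive = the rest.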 A selection follows. Entries with a potency or affinity are not part of this list.

Biological target: Rac GTPase-activating protein 1 (Homo sapiens) (UniProt Q9H0H5)
Sequence (Q9H0H5 whole entry, looked up): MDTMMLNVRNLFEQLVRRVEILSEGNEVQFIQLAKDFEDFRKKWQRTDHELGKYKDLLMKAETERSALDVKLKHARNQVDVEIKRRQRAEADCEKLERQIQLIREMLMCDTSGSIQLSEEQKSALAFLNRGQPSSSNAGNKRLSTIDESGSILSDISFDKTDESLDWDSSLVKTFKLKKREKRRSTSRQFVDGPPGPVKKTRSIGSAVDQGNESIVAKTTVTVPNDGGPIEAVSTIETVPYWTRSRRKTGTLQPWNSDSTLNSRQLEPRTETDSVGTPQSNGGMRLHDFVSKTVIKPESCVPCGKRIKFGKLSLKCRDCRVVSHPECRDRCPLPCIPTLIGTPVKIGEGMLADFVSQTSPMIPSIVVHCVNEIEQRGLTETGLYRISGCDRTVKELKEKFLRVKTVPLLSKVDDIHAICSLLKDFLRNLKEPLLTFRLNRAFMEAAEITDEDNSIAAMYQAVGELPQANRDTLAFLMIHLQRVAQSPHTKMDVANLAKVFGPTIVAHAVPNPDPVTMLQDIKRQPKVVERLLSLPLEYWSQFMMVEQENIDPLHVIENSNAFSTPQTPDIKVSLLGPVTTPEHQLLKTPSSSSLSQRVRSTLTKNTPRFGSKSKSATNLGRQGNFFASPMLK
Experiment: blockers of MgcRacGAP-driven Rac1 GTP hydrolysis – biochemical, ADP Hunter fluorescence, primary and confirmatory, confirmation (AID 624330);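 note: fluorescence reports GDP produced by GAP-driven GTP hydrolysis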
Settings: MgcRacGAP-stimulated Rac1 GTP hydrolysis, at 30 µM, active compounds read high, GST-tagged Rac1 F28L mutant substrate

inhibition, inactive:
Nc1cc(C(F)(F)F)ccc1Nc1ccccc1 6.27%
O=C(O)c1ccccc1Nc1cccc(C(F)(F)F)c1 8.9%
c1ccc(Nc2cccc3c(Nc4ccccc4)cccc23)cc1 8.14%
Nc1cc(C(=O)O)ccc1Nc1ccccc1 25.7%
Nc1ccc(Nc2ccccc2N)cc1 24.3%
Nc1cccc(Nc2ccccc2)c1 8.97%
CCOc1cc(N2CCOCC2)c(OCC)cc1NC(=O)COC(=O)c1ccc(Cl)nc1 1.55%
O=C(Nc1cccc(-c2csc(Nc3ccc(Cl)cc3)n2)c1)c1ccccc1 2.45%
N#Cc1c(-c2ccccc2)cc(C2CC2)nc1SCC(=O)O 12.8%
COc1cccc(/C=N/Nc2nn3cnnc3c3ccccc23)c1 19.3%
Oc1cccc(/C=N/Nc2nn3cnnc3c3ccccc23)c1 24.6%
COc1ccc(/C=N/Nc2nn3cnnc3c3ccccc23)cc1 13.1%
COc1cc(/C=N\Nc2nncn2N)ccc1OC(C)=O -4.26%
COc1cccc(/C=N/Nc2nn3cnnc3c3ccccc23)c1O 7.65%
COc1ccc(OC)c(/C=N/Nc2nncn2/N=C/c2cc(OC)ccc2OC)c1 6.03%
CC(C)Cn1c(=O)c(-[n+]2ccccc2)c([O-])c2ccccc21 12.6%
O=C(OCc1ccccc1)N1CCC2CC1c1cc(Cl)ccc12 (stereo not given) 2.05%
Cc1nn(-c2ncc(C(F)(F)F)cc2Cl)c(=O)n1-c1ccccc1Cl 5.45%
CCCS(=O)(=O)NCc1cn2cccc(C)c2n1 4.87%
CC(=O)N1CCN(c2ccc([N+](=O)[O-])c(NCC3CCCO3)c2)CC1 (stereo not given) 7.45%
COc1cc(C(=O)OCn2nnc3ccccc3c2=O)cc(OC)c1OC 5.8%
COc1ccc(NC(=O)c2noc3c2CCC3)cc1 14.6%
COc1ccc(C2C3=C(CC(C)(C)CC3=O)Oc3ncn4nc(-c5cccnc5)nc4c32)cc1 (stereo not given) 1.38%
O=C(CCCc1c[nH]c2ccccc12)N[C@@H](Cc1c[nH]c2ccccc12)C(=O)O 9.15%
COc1cccc(CNC(=O)C2CCCN(S(C)(=O)=O)C2)c1 (stereo not given) -2.27%
CC(C)(C)c1nc2ccc(NS(=O)(=O)c3ccc(F)c(F)c3F)cc2[nH]1 -2.67%
CS(=O)(=O)Nc1ccc(C(=O)Nc2ccccc2Sc2ccccc2)cc1 9.8%
Cc1nc(CN(C)Cc2nc(Cc3cccc(F)c3)no2)cs1 5.6%
O=S(=O)(NC(=NC1CCCCC1)c1ccccc1)c1ccccc1 4.1%
COc1ccc(CCC(=O)N2CCCC(Nc3ccc(OC)cc3)C2)cc1 (stereo not given) -28.9%
COc1ccc(CCC(=O)N2CCCC(Nc3ccccc3)C2)cc1OC (stereo not given) 3.2%
Cc1ncsc1CCC(=O)N1CCCC(Nc2ccc(C(C)C)cc2)C1 (stereo not given) 5.76%
CC(C)c1ccc(NC2CCCN(C(=O)CCc3cn[nH]c3)C2)cc1 (stereo not given) 11.8%
Cc1ccc(NC2CCCN(C(=O)CCc3cn[nH]c3)C2)cc1C (stereo not given) 14.1%
COc1ccc(NC2CCCN(C(=O)CCc3cccc(Cl)c3)C2)cc1 (stereo not given) -4.43%
O=C(CCc1ccccc1)N1CCCC(Nc2ccc(F)cc2)C1 (stereo not given) 5.33%
Cc1ccc(NC2CCCN(C(=O)CCc3scnc3C)C2)cc1C (stereo not given) 10.7%
Cc1ccc(NC(=O)C2CCCN(C(=O)NCc3ccccc3)C2)c(C)c1 (stereo not given) 5.67%
CCOC(=O)CCCn1c(C)nc(=O)c(-c2ccccc2)c1C -2.8%
CCCCCCC(=O)OCC(=O)c1ccc2c(c1)NC(=O)CO2 4%
COc1ccccc1NC(=S)N(CCN(C)C)C(C)c1ccncc1 (stereo not given) 4.01%
O=S1(=O)N[C@@H](CC2CCCCC2)COc2cc(Br)ccc21 6.23%
COCC(=O)Nc1cc(C)cn(Cc2cccc(C(F)(F)F)c2)c1=O 3.75%
COc1ccc(CCNC(=O)c2[nH]c(C)c(C(C)=O)c2C)cc1 2.68%
CN(c1ccccc1)S(=O)(=O)c1cccc(NC(=O)CSc2ncn[nH]2)c1 5.76%
Cc1cc(Cl)ccc1OCC(=O)NCc1ccncc1 5.06%
COc1ccc(OC)c(C(=O)N2CCCC(Nc3ccc(F)cc3)C2)c1 (stereo not given) 12.4%
COc1ccc(NC2CCCN(C(=O)c3ccc(OC)cc3OC)C2)cc1 (stereo not given) -1.47%
CC(C)c1ccc(NC2CCCN(C(=O)c3ccccc3-c3ncc[nH]3)C2)cc1 (stereo not given) 8.99%
O=C(c1ccccc1-c1ncc[nH]1)N1CCCC(Nc2ccc(F)cc2)C1 (stereo not given) 2.49%
CC1CN(C(=O)CCNC(=O)c2ccc(Br)cc2)CC(C)O1 (stereo not given) 3.26%
Cc1ccc(OCC(=O)O)c(-n2nc3ccccc3n2)c1 9.25%
Nn1c(-c2cccc(O)c2)nnc1-c1cccc(O)c1 -0.05%
CC(C)CC(=O)NC(=S)Nc1ccc(N2CCN(C(=O)c3cccs3)CC2)cc1 9.14%
COC(=O)c1ccc(CNCC(=O)Nc2ccc(C(=O)OC)cc2)cc1 -0.29%
COc1cccc(NC(=O)CNCc2ccccc2)c1 1.69%
COc1ccc(CCNCC(=O)Nc2ccc(OC(F)(F)F)cc2)cc1OC 28.8%
COc1ccc(CNCC(=O)Nc2cccc(S(N)(=O)=O)c2)cc1 24.6%
CN1CCN(NS(=O)(=O)c2ccc(Cl)s2)CC1 13.4%
CCn1c(SCC(=O)OCc2ccccc2)nc2c1c(=O)n(C)c(=O)n2C -1.89%
CC(=O)Nc1ccc(NC(=O)c2nccnc2C(=O)O)cn1 2.3%
O=C(C(c1ccccc1)C(O)(c1ccccc1)c1ccccc1)N1CCOCC1 (stereo not given) -4.45%
CCNC(=S)N(CCc1c(C)[nH]c2ccccc12)Cc1cc(OC)c(OC)c(OC)c1 13.9%
O=C(CSC1=N/C(=C/c2ccc(Cl)c(Cl)c2)C(=O)N1c1ccccc1F)NC1CC1 6.1%
CN(C(=O)COC(=O)COc1ccc2ccccc2c1)c1ccccc1 5.73%
COc1ccc(OC)c(S(=O)(=O)N2CCC(C(=O)N(C)Cc3ccccc3)CC2)c1 13.1%
CC1CCN(CCCn2c(=S)[nH]c3c(sc4ccc([N+](=O)[O-])cc43)c2=O)CC1 17.7%
CCC(C)n1c(=S)[nH]c2ccccc2c1=O (stereo not given) 5.28%
O=C(O)CCCn1c(=O)[nH]c2ccccc2c1=O 4.27%
CCC(C)n1c(SCc2ccc([N+](=O)[O-])cc2)nc2ccsc2c1=O (stereo not given) 2.36%
COc1cccc(-c2cc3nc(C)cc(N4CCN(C(=O)c5ccoc5)CC4)n3n2)c1 13.9%
CCOc1ccc(/C=C(\C#N)C(=O)Nc2ccccn2)cc1 -0.14%
CCc1noc(C)c1C(=O)N1CCCC(N2CCN(c3cccc(Cl)c3)CC2)C1 (stereo not given) 8.33%
C/C(=N\Nc1ccc([N+](=O)[O-])cc1)c1ccc(C#N)cc1 -4.19%
C/C(=N\Nc1ccc([N+](=O)[O-])cc1)c1cccc(N)c1 1.82%
O=C(NCc1ccc(F)cc1)C1CCC(=O)N1C1CCCCC1 (stereo not given) -0.47%
COc1ccc(OC(=O)OCc2ccccc2)cc1 11.7%
COc1cc2c(cc1CNC[C@H]1O[C@@H](n3ccc(N)nc3=O)[C@H](O)[C@@H]1O)OCO2 6.09%
Cc1cc(CNC[C@H]2O[C@@H](n3ccc(N)nc3=O)[C@H](O)[C@@H]2O)no1 9.68%
C=CCNc1nnc(Cc2ccc(F)cc2)c(=O)[nH]1 4.71%
COc1cc2c(cc1NC(=O)c1cccc([N+](=O)[O-])c1)oc1ccccc12 1.77%
OC(CN1CCN(Cc2ccccc2)CC1)c1ccc(F)cc1 (stereo not given) -1.4%
c1ccc(CN2CCN(C(c3ccccc3)c3ccccc3)CC2)cc1 16.6%
CN(CC(=O)N1CCN(Cc2ccccc2)CC1)S(=O)(=O)c1ccc(F)cc1 -3.86%
O=C(c1ccc(F)cc1)N1CCN(Cc2ccccc2)CC1 7.84%
COc1ccccc1C1CCN(C(=O)c2cnn(-c3ccccc3)c2C)CC1 12.4%
O=C(Nc1ccc([N+](=O)[O-])cc1NC(=O)c1ccccc1)c1ccccc1 2.42%
CCC(=O)Nc1ccccc1N1CCN(c2ccc(F)cc2)CC1 2.63%
CCSc1nc2ccc(N3C(=O)C4C5C=CC(C5)C4C3=O)cc2s1 (stereo not given) -1.62%
CN1CCC(=O)N([C@H](CSc2ccc(Br)cc2)Cc2ccccc2)CC1 1.09%
COc1cc(OC)cc(C(=O)N2CCN(S(=O)(=O)c3ccc4c(c3)OCCO4)CC2)c1 9.94%
COc1cccc(/C(C)=N/Nc2ccc(S(=O)(=O)N3CCCCC3)cn2)c1 7.29%
C/C(=N\Nc1ccc(S(=O)(=O)N2CCCCC2)cn1)c1cccc(Br)c1 3.57%
CC(C)(C)OC(=O)NCCCC[C@H](NC(=O)c1nc[nH]c1C(=O)NC(c1ccccc1)c1ccccc1)C(=O)OC(C)(C)C 2.03%
CCN(C(=O)COC(=O)c1cccc(-n2cnnn2)c1)C1CCCCC1 11.8%
